18 sequences from the supplement of paper PMC12645437, “Orthogonal IMiD-Degron Pairs Induce Selective Protein Degradation in Cells” (ACS Chemical Biology, 2025) can be followed below.

Whole data set: some 8,300 sequences, median “log2 fold change of degron read counts, EGFP-low vs EGFP+ sorted cells (limma voom), compound-induced degradation” near -1.1, cut for the highest 2% near 3.2. The list comes from a sample in which the highest values are over-represented; it also holds similar and randomly drawn sequences.

The target of this test is T1, CRBN, Q96SW2.
T1 chain: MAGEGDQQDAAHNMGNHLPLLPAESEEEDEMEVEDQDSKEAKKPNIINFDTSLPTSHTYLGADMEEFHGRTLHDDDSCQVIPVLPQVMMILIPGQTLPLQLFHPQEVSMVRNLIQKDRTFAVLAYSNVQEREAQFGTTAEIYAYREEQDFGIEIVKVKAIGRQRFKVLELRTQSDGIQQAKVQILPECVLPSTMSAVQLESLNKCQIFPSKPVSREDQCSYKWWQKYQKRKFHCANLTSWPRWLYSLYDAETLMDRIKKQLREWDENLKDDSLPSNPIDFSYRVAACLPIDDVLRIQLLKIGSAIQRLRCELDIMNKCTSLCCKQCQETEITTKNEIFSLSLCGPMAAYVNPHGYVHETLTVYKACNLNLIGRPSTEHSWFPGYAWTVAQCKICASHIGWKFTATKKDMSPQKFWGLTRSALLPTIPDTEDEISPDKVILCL
As to the kind of experiment: log2 fold change of degron read counts, EGFP-low vs EGFP+ sorted cells (limma voom), compound-induced degradation; higher = more compound-induced degradation of the degron-EGFP fusion; degrons are variants of IKZF1/3 zinc finger 2; compound dose not given here. As to conditions: Jurkat, 18 h.

The mark [1] stands for this setting: compound: compound 19 (5-tert-butyl-thalidomide).
Where [2] appears, read: compound: compound 22 (5-morpholino-thalidomide).
Setting [3] is: compound: compound 33 (diphenyl IMiD analogue).
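Also: pooled lentiviral library of zinc finger degron-EGFP fusions in mCherry-positive Jurkat cells, FACS-sorted after compound exposure, with degron abundance counted by next-generation sequencing.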

FQCNQCGREFTQKGNLLRHIKL [46F_47Q_49N_50Q_52G_53R_54E_55F_67L_, Q9UKT9]: the “log2 fold change of degron read counts” value runs as follows: under setting [1], -3.47; under setting [2], -3.04; under setting [3], -3.68; (compound: thalidomide) -2.95.

For FDCEQCGACFTQKGNLLRHIKL [46F_47D_49E_50Q_52G_53A_54C_55F_67L_, Q9UKT9], the “log2 fold change of degron read counts” value was -1.94 under setting [1], -2.86 under setting [2], -2.08 under setting [3] and -2.3 (compound: thalidomide).

In the case of FGCDICGAAFTQKGNLLRHIKL [46F_47G_49D_50I_52G_53A_54A_55F_67L_, Q9UKT9], the “log2 fold change of degron read counts” value is 1.51 under setting [1], 0.584 under setting [2], 0.961 under setting [3] and -0.234 (compound: thalidomide).

For LLCPICGFPCTQKGNLLRHIKL [46L_47L_49P_50I_52G_53F_54P_55C_67L_, Q9UKT9], the “log2 fold change of degron read counts” value reads like this: under setting [1], -0.669; under setting [2], 1.1; under setting [3], 1.61; (compound: thalidomide) 2.14.

With FDCNQCGATFTQKGNLLRHIKL [46F_47D_49N_50Q_52G_53A_54T_55F_67L_, Q9UKT9], the “log2 fold change of degron read counts” value reads like this: under setting [1], -2.56; under setting [2], -3.15; under setting [3], -3.02; (compound: thalidomide) -2.62.

For FWCPICGHRFTQKGNLLRHIKL [46F_47W_49P_50I_52G_53H_54R_55F_67L_, Q9UKT9], the “log2 fold change of degron read counts” value is -0.606 under setting [1], 0.31 under setting [2], -0.595 under setting [3] and -0.478 (compound: thalidomide).

In the case of LACNQCGFFCTQKGNLLRHIKL [46L_47A_49N_50Q_52G_53F_54F_55C_67L_, Q9UKT9], the “log2 fold change of degron read counts” value is -0.913 under setting [1], -1.22 under setting [2], -1.37 under setting [3] and -0.847 (compound: thalidomide).

Consider FHCEICGRPFTQKGNLLRHIKL [46F_47H_49E_50I_52G_53R_54P_55F_67L_, Q9UKT9], for which the “log2 fold change of degron read counts” value is 1.69 under setting [1], 0.386 under setting [2], 0.306 under setting [3] and -0.468 (compound: thalidomide).

For the sequence FTCSVCGHSFTQKGNLLRHIKL [46F_47T_49S_50V_52G_53H_54S_55F_67L_, Q9UKT9], the “log2 fold change of degron read counts” value is -2.98 under setting [1], -3.17 under setting [2], -2.89 under setting [3] and -2.9 (compound: thalidomide).

For the sequence FECEVCGARFTQKGNLLRHIKL [46F_47E_49E_50V_52G_53A_54R_55F_67L_, Q9UKT9], the “log2 fold change of degron read counts” value is 1.13 under setting [1], -0.689 under setting [2], 1.27 under setting [3] and 3.29 (compound: thalidomide).

For FWCEVCGADFTQKGNLLRHIKL [46F_47W_49E_50V_52G_53A_54D_55F_67L_, Q9UKT9], the “log2 fold change of degron read counts” value under setting [1] was -0.303, the “log2 fold change of degron read counts” value under setting [2] was 0.852, the “log2 fold change of degron read counts” value under setting [3] was -0.582 and the “log2 fold change of degron read counts” value (compound: thalidomide) is -1.26.

FCCEVCGARFTQKGNLLRHIKL [46F_47C_49E_50V_52G_53A_54R_55F_67L_, Q9UKT9]: the “log2 fold change of degron read counts” value is, setting by setting: under setting [1], 3.05; under setting [2], 3.02; under setting [3], 1.45; (compound: thalidomide) 2.9.

Take FFCEVCGARFTQKGNLLRHIKL [46F_47F_49E_50V_52G_53A_54R_55F_67L_, Q9UKT9]: the “log2 fold change of degron read counts” value was determined as 3.78 under setting [1], 3.71 under setting [2], 1.69 under setting [3] and 2.19 (compound: thalidomide).

Regarding FWCEVCGALFTQKGNLLRHIKL [46F_47W_49E_50V_52G_53A_54L_55F_67L_, Q9UKT9], the “log2 fold change of degron read counts” value reads like this: under setting [1], 2.17; under setting [2], 2.69; under setting [3], 1.86; (compound: thalidomide) -0.0715.

As for FWCEVCGARFTQKGNLLRHIKL [46F_47W_49E_50V_52G_53A_54R_55F_67L_, Q9UKT9], the “log2 fold change of degron read counts” value runs as follows: under setting [1], 3.36; under setting [2], 3.82; under setting [3], 1.63; (compound: thalidomide) 1.59.

FYCEVCGADFTQKGNLLRHIKL [46F_47Y_49E_50V_52G_53A_54D_55F_67L_, Q9UKT9]: the “log2 fold change of degron read counts” value under setting [1] was 0.695, the “log2 fold change of degron read counts” value under setting [2] was determined as 1.02, the “log2 fold change of degron read counts” value under setting [3] is 0.125 and the “log2 fold change of degron read counts” value (compound: thalidomide) is -1.36.

For the sequence FICEVCGARFTQKGNLLRHIKL [46F_47I_49E_50V_52G_53A_54R_55F_67L_, Q9UKT9], the “log2 fold change of degron read counts” value reads like this: under setting [1], 0.108; under setting [2], 2.04; under setting [3], 1.51; (compound: thalidomide) 2.6.

For FFCEVCGALFTQKGNLLRHIKL [46F_47F_49E_50V_52G_53A_54L_55F_67L_, Q9UKT9], the “log2 fold change of degron read counts” value worked out at 2.55 under setting [1], 2.63 under setting [2], 1.79 under setting [3] and 0.407 (compound: thalidomide).
